PubChem BioAssay (NCATS)
Several values for one entry are separate records, joined by “and”; a condition that tells them apart may be missing. Identical values can stand only once. Results filed as inconclusive are left out. Activity calls are given as the source filed them. Calls come from the whole dose curve; as a rule, active = well fitted curve in the direction sought with a large enough effect; inconclusive = small, poorly fitted or top-dose-only effect, or another doubt; inactive = no such curve, though single readings can be large; an effect the other way counts as inactive or inconclusive.

The compounds below were run against Cellular tumor antigen p53 (Homo sapiens) (UniProt P04637) (assay: Primary qHTS for small molecule compounds that upregulate eGFP-tagged delta133p53alpha (in N-terminal) cells. (AID 2060322;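 note: 0% = DMSO vehicle and 100% = reference activator; nearly all actives have a fitted effect of over 75% in size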)). Details: NCI-H358 eGFP-delta133p53alpha fluorescence, 24 h; activation: stronger effect = higher value.
Procedure, shortened: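 NCI-H358 cells pre-induced 24 h with 10 ng/ml doxycycline to express N-terminal eGFP-delta133p53alpha, then dosed 24 h at 37C without doxycycline; fixed, Hoechst-stained, GFP intensity by laser scanning cytometry, normalized to DMSO (0%) and 57.5 uM 5-azacytidine (100%).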

Cellular tumor antigen p53 (Homo sapiens), sequence (P04637 whole entry, looked up): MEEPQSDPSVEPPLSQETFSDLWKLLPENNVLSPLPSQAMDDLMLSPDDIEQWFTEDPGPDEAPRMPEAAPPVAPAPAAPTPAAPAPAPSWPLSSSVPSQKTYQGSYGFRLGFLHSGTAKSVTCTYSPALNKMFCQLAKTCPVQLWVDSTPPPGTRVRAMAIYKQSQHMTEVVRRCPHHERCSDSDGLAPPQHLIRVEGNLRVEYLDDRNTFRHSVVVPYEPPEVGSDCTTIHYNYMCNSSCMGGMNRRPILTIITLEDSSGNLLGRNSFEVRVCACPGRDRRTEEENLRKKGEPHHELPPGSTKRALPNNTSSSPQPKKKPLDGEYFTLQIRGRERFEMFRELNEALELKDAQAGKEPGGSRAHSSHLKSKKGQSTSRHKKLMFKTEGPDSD

SMILES | activation
O[Si](CCCN1CCCCC1)(c1ccc(F)cc1)C1CCCCC1 (stereo not given) | -77.2% (inactive)
CC(C)(C)NC[C@H](O)COc1nsnc1N1CCOCC1 | -9.94% (inactive)
C=C1C[C@@]23CC[C@H]4[C@@](C)(CCC[C@@]4(C)C(=O)O)[C@@H]2CC[C@]1(O)C3 | 9.04% (inactive)
COc1cccc(OC)c1OCCNCC1CSc2ccccc2O1 (stereo not given) | 20.5% (inactive)
CCOC(=O)C1=C(C)NC(C)=C(C(=O)OC)C1c1cccc(Cl)c1Cl (stereo not given) | 16.4% (inactive) and -13.8% (inactive)
COc1cc(OC)cc(-c2cc3cnc(N)nc3nc2NC(=O)NC(C)(C)C)c1 | 5.06% (inactive)
O=C(O)c1ccccc1Nc1ccccc1 | -8.85% (inactive)
NS(=O)(=O)C#Cc1ccccc1 | 60.6% (inactive)
COc1ccc(/C=C2\COc3ccc(C)cc3C2=O)cc1O | -71.5% (inactive)
CCCCNC(=O)NS(=O)(=O)c1ccc(C)cc1 | -35.6% (inactive) and -11.9% (inactive)
O=C(CCSCc1ccco1)NNC(=O)N1Cc2ccccc2Oc2ccc(Cl)cc21 | 22% (inactive)
CCOC(=O)C1=C[C@]2(CC)CCCN3CCc4c(n1c1ccccc41)[C@@H]32 | 20.9% (inactive) and -18.2% (inactive)
NC(=Nc1ccccc1)NC(=O)c1nc(Cl)c(N)nc1N | -28.9% (inactive)
CC1CCN=C(N)S1 (stereo not given) | -24.3% (inactive)
Cc1cc(NC2CCCCC2)nc(-n2nc(C)cc2C)n1 | -20.8% (inactive)
N[C@H](C(=O)O)c1cc(O)cc(O)c1 | -2.9% (inactive)
Clc1ccc(N2CCN(Cc3cc4ccccn4n3)CC2)cc1 | -21.6% (inactive)
CCN(CC)CCCN(c1ccccc1)C1Cc2ccccc2C1 | -2.82% (inactive) and -37.7% (inactive)
CN/C(=C\[N+](=O)[O-])NCCSCc1ccc(CN(C)C)o1 | 7.34% (inactive) and -15.3% (inactive)
COc1ccccc1N1CCN(CCCCNC(=O)c2ccc3ccccc3c2)CC1 | -23% (inactive)

SMILES | activation
NC1C=CC=C(C(=O)O)C1 (stereo not given) | -22% (inactive)
CNCCCC1c2ccccc2C=Cc2ccccc21 | -1.67% (inactive) and -3.36% (inactive)
CCCN(CC1CC1)c1nc(C)nc(Nc2c(Cl)cc(Cl)cc2Cl)c1Cl | -22.7% (inactive)
COC(=O)C1=C(C)NC(C)=C([N+](=O)[O-])C1c1ccccc1C(F)(F)F (stereo not given) | -39.9% (inactive)
CCCCCCCCCCCCCCSCC(=O)O | -11% (inactive)
Oc1cc(O)c2c(c1)O[C@H](c1ccc(O)c(O)c1)[C@@H](O)C2 | -7.14% (inactive)
O=C(O)CC1CCCc2ccccc2C1O (stereo not given) | 5.92% (inactive)
CSC(=N)N | 3.81% (inactive)
CCCn1c(=O)c(C)cn2nc(N)nc12 | -37.9% (inactive)
CC(C)Cn1c(=O)n(C)c(=O)c2[nH]cnc21 | -30.3% (inactive)
Nc1ccc(S(=O)(=O)Nc2ccnn2-c2ccccc2)cc1 | 12.6% (inactive) and 48.1% (inactive) and -20.4% (inactive)
COc1cc([C@@H]2c3cc4c(cc3[C@H](O)C3COC(=O)[C@@H]32)OCO4)cc(OC)c1OC (stereo not given in full) | -47.3% (inactive)
Fc1ccc(CN(C2=NCCN2)c2c(Cl)cccc2Cl)cc1 | -28.1% (inactive)
N=S(=O)(O)Cc1noc2ccccc12 | -35.5% (inactive)
CCN1CCC[C@H]1CNC(=O)c1c(O)c(Cl)cc(Cl)c1OC | -10% (inactive) and -6.2% (inactive)
CCCCNc1c(C(=O)OCC)c(C)nc2c1cnn2CC | 8.47% (inactive) and 3.05% (inactive)
Cn1c(=O)c2c(nc(/C=C/c3cccc(Cl)c3)n2C)n(C)c1=O | -0.199% (inactive)
CN1[C@@H](CC(=O)c2ccccc2)CCC[C@H]1C[C@H](O)c1ccccc1 | 1.49% (inactive)
COc1cc(Cc2cnc(N)nc2N)cc(OC)c1OC | -5.08% (inactive) and -24.5% (inactive)
Nn1nnc2ccccc21 | 15.1% (inactive)

The compounds below were run against Cellular tumor antigen p53 (Homo sapiens) (UniProt P04637) (assay: Primary qHTS for small molecule compounds that upregulate eGFP-tagged delta133p53alpha (in C-terminal) cells. (AID 2060324; note: potency is the fitted concentration of half-maximal effect)). Details: NCI-H358 delta133p53alpha-eGFP (C-terminal tag), GFP fluorescence imaging, 24 h; series mostly up to 57.5 µM.
Procedure, shortened: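 NCI-H358 cells with doxycycline-inducible D133p53a-eGFP (C-terminal tag), pre-induced 24 h with 100 ng/ml doxycycline, plated 800/well in doxycycline-free medium and treated 24 h at 37 °C with compound titrations. Cells were then fixed and Hoechst-stained, and GFP intensity was read by laser scanning cytometry.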

SMILES | Potency
O[Si](CCCN1CCCCC1)(c1ccc(F)cc1)C1CCCCC1 (stereo not given) | inactive
CC(C)(C)NC[C@H](O)COc1nsnc1N1CCOCC1 | inactive
C=C1C[C@@]23CC[C@H]4[C@@](C)(CCC[C@@]4(C)C(=O)O)[C@@H]2CC[C@]1(O)C3 | inactive
COc1cccc(OC)c1OCCNCC1CSc2ccccc2O1 (stereo not given) | inactive
CCOC(=O)C1=C(C)NC(C)=C(C(=O)OC)C1c1cccc(Cl)c1Cl (stereo not given) | inactive
COc1cc(OC)cc(-c2cc3cnc(N)nc3nc2NC(=O)NC(C)(C)C)c1 | inactive
O=C(O)c1ccccc1Nc1ccccc1 | inactive
NS(=O)(=O)C#Cc1ccccc1 | 30.1 µM (active)
COc1ccc(/C=C2\COc3ccc(C)cc3C2=O)cc1O | 13.5 µM (active)
CCCCNC(=O)NS(=O)(=O)c1ccc(C)cc1 | inactive
O=C(CCSCc1ccco1)NNC(=O)N1Cc2ccccc2Oc2ccc(Cl)cc21 | inactive
CCOC(=O)C1=C[C@]2(CC)CCCN3CCc4c(n1c1ccccc41)[C@@H]32 | inactive
NC(=Nc1ccccc1)NC(=O)c1nc(Cl)c(N)nc1N | inactive
CC1CCN=C(N)S1 (stereo not given) | inactive
Cc1cc(NC2CCCCC2)nc(-n2nc(C)cc2C)n1 | inactive
N[C@H](C(=O)O)c1cc(O)cc(O)c1 | inactive
Clc1ccc(N2CCN(Cc3cc4ccccn4n3)CC2)cc1 | inactive
CCN(CC)CCCN(c1ccccc1)C1Cc2ccccc2C1 | inactive
CN/C(=C\[N+](=O)[O-])NCCSCc1ccc(CN(C)C)o1 | inactive
COc1ccccc1N1CCN(CCCCNC(=O)c2ccc3ccccc3c2)CC1 | inactive

SMILES | Potency
NC1C=CC=C(C(=O)O)C1 (stereo not given) | inactive
CNCCCC1c2ccccc2C=Cc2ccccc21 | inactive
CCCN(CC1CC1)c1nc(C)nc(Nc2c(Cl)cc(Cl)cc2Cl)c1Cl | inactive
COC(=O)C1=C(C)NC(C)=C([N+](=O)[O-])C1c1ccccc1C(F)(F)F (stereo not given) | inactive
CCCCCCCCCCCCCCSCC(=O)O | inactive
Oc1cc(O)c2c(c1)O[C@H](c1ccc(O)c(O)c1)[C@@H](O)C2 | inactive
O=C(O)CC1CCCc2ccccc2C1O (stereo not given) | inactive
CSC(=N)N | inactive
CCCn1c(=O)c(C)cn2nc(N)nc12 | inactive
CC(C)Cn1c(=O)n(C)c(=O)c2[nH]cnc21 | inactive
Nc1ccc(S(=O)(=O)Nc2ccnn2-c2ccccc2)cc1 | inactive
COc1cc([C@@H]2c3cc4c(cc3[C@H](O)C3COC(=O)[C@@H]32)OCO4)cc(OC)c1OC (stereo not given in full) | inactive
Fc1ccc(CN(C2=NCCN2)c2c(Cl)cccc2Cl)cc1 | inactive
N=S(=O)(O)Cc1noc2ccccc12 | inactive
CCN1CCC[C@H]1CNC(=O)c1c(O)c(Cl)cc(Cl)c1OC | inactive
CCCCNc1c(C(=O)OCC)c(C)nc2c1cnn2CC | inactive
Cn1c(=O)c2c(nc(/C=C/c3cccc(Cl)c3)n2C)n(C)c1=O | inactive
CN1[C@@H](CC(=O)c2ccccc2)CCC[C@H]1C[C@H](O)c1ccccc1 | inactive
COc1cc(Cc2cnc(N)nc2N)cc(OC)c1OC | inactive
Nn1nnc2ccccc21 | inactive
